A selection: hits, their analogues and other compounds. The true share with any hit is near 8%.
KB-3-1 tox: kills parental KB-3-1 adenocarcinoma cells; Potency, µM (highest dose often 46.1 µM), most hits filed as cytotoxic; 400,000 tested, 1.4% active; AID 1347075; KB-3-1 viability, CellTiter-Glo ATP luminescence, 72 h; further: on the % scale 0 is the no-effect control and ±100 the full control effect; nearly all actives have a fitted effect of over 60% in size
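Screening of KB-3-1 cells (DMEM, 10% FBS, phenol-red free) ran from lowest to highest compound concentration; after 72 h at 37 °C viability was read luminescently and curves fitted.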
SW480 rereplic: induces DNA re-replication in SW480 colon adenocarcinoma cells; AID 624297; SW480 DNA re-replication, Hoechst DNA content imaging, 48 h; 340,000 tested, 1.8% active; Potency, µM (doses to about 46.1 µM), without a hit: at the highest dose re-replication activation, most hits filed as activators; further: % of control where 0% means no effect; nearly all actives have a fitted effect of over 55% in size
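Cells (250 per well) received 23 nL compound or DMSO by pin tool and were kept 48 hr at 37 C, 5% CO2. Nuclei were then stained with Hoechst for 40 min and scanned for DNA content.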
MCF10A rerep: inducers of DNA re-replication in MCF 10A breast cells; MCF 10A DNA re-replication, Hoechst nuclear intensity, 48 h; Potency, µM (titrated, usually from 46.1 µM), for the others: at the top dose activity, positive = re-replication, actives largely listed as activators; 350,000 tested, 2.9% active; further: % of control where 0% means no effect; nearly all actives have a fitted effect of over 50% in size
HT1080 IDH1KD tx: HT-1080 IDH1 knockdown cell toxicity (counter line) | HT-1080 IDH1 knockdown viability, ATP luminescence, 48 h | Potency, µM (top dose mostly 46.1 µM), for inactives: top-dose activity, negative = toxicity, usual class: cytotoxic | 360,000 tested, 2% active;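 further: 0% = DMSO wells and -100% = cell-free medium wells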
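In this qHTS, HT-1080 cells depleted of IDH1 are exposed for 48 h at 37 °C to compound titrations. Toxicity is scored from CellTiter-Glo luminescence, with DMSO as full viability and medium alone as none.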
HT1080NT lethal: kills 2HG-producing HT-1080-NT fibrosarcoma cells | HT-1080-NT fibrosarcoma viability, CellTiter-Glo ATP luminescence, 48 h | Potency, µM (highest dose often 46.1 µM), inactives show at the top dose activity, negative = less viability, usual class: cytotoxic | 360,000 tested, 1.6% active;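 further: NT is the 2HG producing partner of a matched IDH1 knockdown line; 0% = DMSO-treated cells and -100% = media-only wells without cells; nearly all actives have a fitted effect of over 55% in size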
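750 cells/well, RPMI + 5% FBS; 2 h settle, compound pin-transfer, 48 h at 37 degrees C. CellTiter-Glo 10 min RT, luminescence. Normalized to DMSO and media-only wells.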
KB-V1 cytotox: KB-V1 MDR subline cytotoxicity; KB-V1 MDR cells viability, CellTiter-Glo, 72 h; Potency, µM (highest dose often 46.1 µM), most hits filed as cytotoxic; 400,000 tested, 3.4% active; AID 1347076; further: on the % scale 0 is the no-effect control and ±100 the full control effect; nearly all actives have a fitted effect of over 60% in size
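Luminescent ATP read-out (CellTiter-Glo, 10 min) measures survival of drug-selected KB-V1 MDR cells after 72 h, 37 degrees C compound exposure. Medium: phenol-red-free DMEM, 10% FBS. Values from fitted concentration-response curves.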
Starred values were filed as active, the others as inactive; [ ] = another dose, or the depositor's remark. The call rests on the fitted dose curve; in most records, active means well fitted curve in the direction sought with a large enough effect; inconclusive means small, poorly fitted or top-dose-only effect, or another doubt; inactive means no such curve, though single readings can be large; an effect the other way counts as inactive or inconclusive. Potency means the concentration at half of the fitted maximal effect.

Screening O=C(CCC(=O)OCC(=O)c1ccccc1)Nc1cccc2cccnc12 returned KB-3-1 tox inactive, SW480 rereplic 18µM*, MCF10A rerep 16µM*, HT1080 IDH1KD tx 8%, HT1080NT lethal 0% and KB-V1 cytotox inactive.
`O=C(Nc1ccccc1Cl)c1ccc([N+](=O)[O-])o1` gave KB-3-1 tox 23µM*, SW480 rereplic 7.3µM*, MCF10A rerep 13µM*, HT1080 IDH1KD tx 21µM*, HT1080NT lethal inconclusive and KB-V1 cytotox inactive.
Cc1nc2ccccc2n1CC(=O)NC(C)C1CC2CCC1C2 (centres undefined) was read as KB-3-1 tox inconclusive, SW480 rereplic 2%, MCF10A rerep inconclusive, HT1080 IDH1KD tx -29%, HT1080NT lethal -2% and KB-V1 cytotox inconclusive.
For O=C(Nc1c2c(nn1-c1ccc(F)cc1)CS(=O)(=O)C2)c1ccc(Br)o1 the results were KB-3-1 tox inactive, SW480 rereplic inconclusive, MCF10A rerep 2%, HT1080 IDH1KD tx -5%, HT1080NT lethal -3% and KB-V1 cytotox inactive.
Screening COc1ccc(CC(=O)N/N=C/c2c(C)n(C)c3ccccc23)cc1OC returned KB-3-1 tox inconclusive, SW480 rereplic 15µM*, MCF10A rerep 7.3µM*, HT1080 IDH1KD tx 13µM*, HT1080NT lethal inconclusive and KB-V1 cytotox inconclusive.
Cc1nc([N+](=O)[O-])c(Br)n1CC(=O)c1cccc([N+](=O)[O-])c1 was read as KB-3-1 tox inactive, SW480 rereplic inconclusive, MCF10A rerep 21µM*, HT1080 IDH1KD tx inconclusive, HT1080NT lethal -25% and KB-V1 cytotox inactive.
`CCOCCCNC(=O)Cn1cnc2sc(C)c(S(=O)(=O)N3CCN(c4ncccn4)CC3)c2c1=O` gave KB-3-1 tox inactive, SW480 rereplic 5.2µM*, MCF10A rerep 3%, HT1080 IDH1KD tx -2%, HT1080NT lethal 2% and KB-V1 cytotox inactive.
C[C@@H]1CN([C@@H](C)CO)C(=O)c2cccc(NC(=O)Nc3ccc(F)cc3)c2O[C@@H]1CN(C)Cc1ccc(Oc2ccccc2)cc1 was read as KB-3-1 tox inactive, SW480 rereplic inconclusive, MCF10A rerep inconclusive, HT1080 IDH1KD tx inconclusive, HT1080NT lethal 23µM* and KB-V1 cytotox inactive.
Cc1cc(C)n2ncc(C(=O)Nc3cccc(O)c3)c2n1 was read as KB-3-1 tox inactive, SW480 rereplic -5%, MCF10A rerep -1%, HT1080 IDH1KD tx 20%, HT1080NT lethal inconclusive and KB-V1 cytotox inactive.
CC1CCN(CC[S-])CC1.O.O.[Cl][Pt] was read as KB-3-1 tox 13µM* and KB-V1 cytotox inconclusive.
For COc1cc(-c2nc3ccc4ccccc4c3c3c2CCC3)ccc1O the results were KB-3-1 tox inactive, SW480 rereplic -1%, MCF10A rerep inconclusive, HT1080 IDH1KD tx inconclusive, HT1080NT lethal inconclusive and KB-V1 cytotox inconclusive.
Screening Cc1ccc(OCCCC(=O)NC(C)c2ccccc2)cc1 (centres undefined) returned KB-3-1 tox inactive, SW480 rereplic -1%, MCF10A rerep 1%, HT1080 IDH1KD tx 0%, HT1080NT lethal -1% and KB-V1 cytotox inactive.
CC(C)=NOc1cc(NC(=O)CCl)cc([N+](=O)[O-])c1 was read as KB-3-1 tox 18µM*, SW480 rereplic 9.2µM*, MCF10A rerep 6.5µM*, HT1080 IDH1KD tx 9.2µM*, HT1080NT lethal 5.8µM* and KB-V1 cytotox 16µM*.
Screening Cc1ccccc1C1c2[nH]c3ccccc3c2C[C@H]2C(=O)N(c3ccccc3C(=O)NCCCN3CCOCC3)C(=O)N12 (some centres undefined) returned KB-3-1 tox inactive, SW480 rereplic inconclusive, MCF10A rerep 12µM*, HT1080 IDH1KD tx -9%, HT1080NT lethal -13% and KB-V1 cytotox inactive.
For Cc1cc(/C=N/NC(N)=S)c(C)n1-c1ccc(Br)cc1 the results were KB-3-1 tox inactive, SW480 rereplic 11%, MCF10A rerep inconclusive, HT1080 IDH1KD tx inconclusive, HT1080NT lethal inconclusive and KB-V1 cytotox inconclusive.
COc1ccccc1CNc1nc2cc(-c3ccsc3)sc2c(=O)n1C was read as KB-3-1 tox inconclusive, HT1080 IDH1KD tx inconclusive, HT1080NT lethal -27% and KB-V1 cytotox 21µM*.
Screening CN(c1ccc(C(=O)N2CCN(Cc3ccc4c(c3)OCO4)CC2)cc1)S(=O)(=O)c1ccccc1 returned KB-3-1 tox inactive, SW480 rereplic 4%, MCF10A rerep 24%, HT1080 IDH1KD tx -4%, HT1080NT lethal -9% and KB-V1 cytotox inactive.
O=[N+]([O-])c1cccc(/C=N\N=C2c3ccccc3-c3ccccc32)c1O was read as KB-3-1 tox inconclusive, SW480 rereplic 141%, MCF10A rerep -36%, HT1080 IDH1KD tx 6%, HT1080NT lethal 3% and KB-V1 cytotox 18µM*.
`Cc1c(Cl)cccc1NC(=O)C1C2C=CC(C2)C1C(=O)O` (centres undefined) gave KB-3-1 tox inactive, SW480 rereplic inconclusive, MCF10A rerep -1%, HT1080 IDH1KD tx -2%, HT1080NT lethal 7% and KB-V1 cytotox inactive.
O=C(Nc1cc(C(=O)N2CCOCC2)cc(C(=O)N2CCOCC2)c1)c1cc(F)c(F)cc1Cl was read as KB-3-1 tox inactive, SW480 rereplic -7%, MCF10A rerep 3%, HT1080 IDH1KD tx 14%, HT1080NT lethal 17% and KB-V1 cytotox inactive.
Screening COc1ccc(NS(=O)(=O)c2cc(OC)ccc2NC(=O)c2cc(C)oc2C)cc1 returned KB-3-1 tox inconclusive, SW480 rereplic 13µM*, MCF10A rerep 13µM*, HT1080 IDH1KD tx 5.8µM*, HT1080NT lethal 5.8µM* and KB-V1 cytotox inconclusive.
For COc1ccc(C(C)(C)C)cc1NC(=O)c1cc(S(=O)(=O)N(C)C)ccc1N1CCCC1 the results were KB-3-1 tox inactive, SW480 rereplic 1%, MCF10A rerep 8%, HT1080 IDH1KD tx -16%, HT1080NT lethal -11% and KB-V1 cytotox 23µM*.
Cc1cc(C)nc(NS(=O)(=O)c2ccc(NC(=O)c3cc4c(=O)n5cccc(C)c5nc4n3C)cc2)n1 was read as KB-3-1 tox inactive, SW480 rereplic 2.1µM*, MCF10A rerep 10µM*, HT1080 IDH1KD tx 7%, HT1080NT lethal 8% and KB-V1 cytotox inconclusive.
